From PubChem BioAssay (NCI)
The panel holds about 83,000 compounds, 20% with a hit somewhere; the sample as a whole holds those more often.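 Assay: single dose, 48 h. Readout: percent growth (0 = no net growth; negative = cell death). Active: <10.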 Values without a mark were called inactive. The source made the active and inactive calls.

Test system: SK-MEL-5 melanoma
Test: NCI-60 one-dose screen, 48 h (100 = growth as untreated, 0 = no growth, -100 = all killed)
Settings: 10 µM

Question: Which growth does the source give for `NC1=NC(c2ccccc2Cl)N=C(Nc2nn[nH]n2)N1` (centres undefined) here?
Answer: 98%

Question: `CC(=O)Nc1ccc(-c2cn(-c3cccc(C(=O)Nc4ccc(Cl)c(C(F)(F)F)c4)c3)nn2)cn1` was tested. Which growth did it give?
Answer: 38.5%

Question: For `CC(C)Sc1nc(NC2CC2)c(C#N)c(-c2ccccc2)n1`, which growth is on record?
Answer: 93.1%

Question: For `O=C1CCC(N2Cc3cc(CC(=O)Nc4ccc(N5CCCCC5)cc4)ccc3C2=O)C(=O)N1` (centres undefined), which growth is on record?
Answer: 38.8%

Question: Which growth does the source give for `N#Cc1c(Cl)nc(SCc2ccc(F)cc2)nc1-c1ccc(F)cc1` here?
Answer: 86.2%

Question: How did the growth turn out when `Cc1ccc(C(=O)N/C(=C2/OCCN2C)[P+](c2ccccc2)(c2ccccc2)c2ccccc2)cc1` was run?
Answer: 72.2%

Question: With `Cc1ccc(C(=O)NNC(=O)CSc2nc3ccccc3c(=O)[nH]2)cc1` as the molecule, how does the growth read?
Answer: 98.7%

Question: For `Cc1ccc2nc(-c3ccc(-c4nnc(SCC(=O)Nc5ccc(Br)cc5)o4)cc3)[nH]c2c1`, which growth is on record?
Answer: 85.5%

Question: Which growth does the source give for `CN1C/C(=C\c2ccc(O)cc2O)c2[o+]c3cc(O)ccc3cc2C1` here?
Answer: 57.9%

Question: Which growth does the source give for `COc1ccc2[nH]cc(/C=N/Nc3ccc(Br)cn3)c2c1` here?
Answer: 21.9%

Question: `CCCS(=O)(=O)c1oc(-c2ccc(F)cc2)nc1S(=O)(=O)c1ccc(F)cc1` was tested. Which growth did it give?
Answer: 41.8%

Question: How did the growth turn out when `COC[C@@H](CC(C)C)N=C1NC(=O)/C(=C/c2ccc3ncoc3c2)N1` was run?
Answer: 3.83% (active)

Question: How did the growth turn out when `CC(C)C(=O)Nc1ccc(C(=O)NC(=S)Nc2ccc(C(=O)O)cc2)cc1` was run?
Answer: 93.8%

Question: How did the growth turn out when `Cc1ccc(C(=O)NCCCNc2nc(Nc3ccc(N4CCN(C)CC4)cc3)nc3ccsc23)cc1` was run?
Answer: -15.2% (active)

Question: For `CC(=O)Nc1nc(-c2ccc(N3CCN(C)CC3)c(NS(=O)(=O)c3cccc4c(N(C)C)cccc34)c2)cs1`, which growth is on record?
Answer: 12.5%

Question: For `S=c1nc(-c2ccccc2)cc(-c2cc3ccccc3nc2Cl)[nH]1`, which growth is on record?
Answer: 32.1%

Question: How did the growth turn out when `O=C(/C=C/Nc1ccc(F)cc1F)c1ccc2c(c1)Nc1ccccc1S2` was run?
Answer: 76.1%

Question: How did the growth turn out when `Cc1ccc(-c2nc(Nc3ccccc3C(=O)O)c3ccccc3n2)cc1` was run?
Answer: -24.8% (active)

Question: How did the growth turn out when `COc1ccc(C(=O)/C=C/c2cc(C(F)(F)F)cc(C(F)(F)F)c2)cc1S(N)(=O)=O` was run?
Answer: -98.4% (active)

Question: With `COc1ccc(-c2cc(C(=O)N=Nc3c(O)[nH]c4ccccc34)c3ccccc3n2)cc1` as the molecule, how does the growth read?
Answer: 47.3%

Question: For `CS(=O)(=O)Nc1ccc(-c2ccc3c(c2)ncn3-c2ccc(NC(=O)Nc3ccc(Cl)c(C(F)(F)F)c3)cc2)cc1`, which growth is on record?
Answer: -97.7% (active)

Question: How did the growth turn out when `O=C(Nc1nc2ccc([N+](=O)[O-])cc2s1)Nc1ccccc1I` was run?
Answer: -78.5% (active)

Question: Which growth does the source give for `Clc1ccc2c(N/N=C/c3c[nH]c4ccc(Br)cc34)ccnc2c1` here?
Answer: -100% (active)

Question: For `N#Cc1ccc(-c2nn(-c3ccc(C(=O)O)cc3)cc2CNc2cc(Cl)cc(Cl)c2)cc1`, which growth is on record?
Answer: 23.9%

Question: With `COc1ccc2[nH]c(=O)c(CSc3ccc(Nc4nccc(-c5ccc(Cl)cc5)n4)cc3)cc2c1` as the molecule, how does the growth read?
Answer: 98.4%

Question: For `O=C1c2ccccc2C(=O)c2c1c(C(=O)c1ccc(Cl)cc1)n1c2ccc2c3ccccc3ccc21`, which growth is on record?
Answer: 99.9%

Question: For `Cc1ccc(CSc2nc(-c3ccc(F)cc3)c(C#N)c(=O)[nH]2)cc1`, which growth is on record?
Answer: 94.5%

Question: Which growth does the source give for `CCCCCc1ccc(S(=O)(=O)N(C(C)=O)c2cc(-c3csc(N(C)C(C)=O)n3)ccc2N2CCN(C)CC2)cc1` here?
Answer: -16% (active)

Question: With `O=C(c1ccc([N+](=O)[O-])c([N+](=O)[O-])c1O)n1[nH]c(=O)c2ccccc2c1=O` as the molecule, how does the growth read?
Answer: 77.8%

Question: With `COC[C@@H](CC(C)C)N=C1NC(=O)/C(=C/c2ccc3ncsc3c2)N1` as the molecule, how does the growth read?
Answer: -12.1% (active)

Question: For `O=C1Nc2cc(Cl)ccc2/C1=C/c1cccc(OCc2ccccc2)c1`, which growth is on record?
Answer: -98% (active)

Question: Which growth does the source give for `CN1CCN(c2ccc(C(=O)/C=C/c3cc(C(F)(F)F)ccc3Cl)cc2)CC1` here?
Answer: -90.6% (active)

Question: For `O=C(Cn1nc(-c2ccccc2)ccc1=O)NN1C(=O)c2ccccc2C1=O`, which growth is on record?
Answer: 100%

Question: How did the growth turn out when `O=C(Nc1ccncc1)c1ccc(-n2c(=O)[nH]c3ccccc3c2=O)cc1` was run?
Answer: 90.8%

Question: Which growth does the source give for `O=C1N/C(=N\c2nccs2)S/C1=C\c1cccs1` here?
Answer: -76.9% (active)

Question: For `COc1cc2c3c(n(CCCn4ccnc4)c(=O)c2cc1OC)-c1nc2c(cc1C3=O)OCO2`, which growth is on record?
Answer: 7.02% (active)

Question: `CN(C)c1cccc2c(S(=O)(=O)Nc3cccc(-c4csc(NC(=O)CCCCCN5CCN(c6cc7c(cc6F)C(=O)N(C6CCC(=O)NC6=O)C7=O)CC5)n4)c3)cccc12` (centres undefined) was tested. Which growth did it give?
Answer: 60.2%

Test system: UACC-62 melanoma
Test: as above
Settings: 10 µM

Question: With `NC1=NC(c2ccccc2Cl)N=C(Nc2nn[nH]n2)N1` (centres undefined) as the molecule, how does the growth read?
Answer: 94.1%

Question: How did the growth turn out when `CC(=O)Nc1ccc(-c2cn(-c3cccc(C(=O)Nc4ccc(Cl)c(C(F)(F)F)c4)c3)nn2)cn1` was run?
Answer: -62.4% (active)

Question: How did the growth turn out when `CC(C)Sc1nc(NC2CC2)c(C#N)c(-c2ccccc2)n1` was run?
Answer: 87.1%

Question: For `O=C1CCC(N2Cc3cc(CC(=O)Nc4ccc(N5CCCCC5)cc4)ccc3C2=O)C(=O)N1` (centres undefined), which growth is on record?
Answer: 78.1%

Question: `N#Cc1c(Cl)nc(SCc2ccc(F)cc2)nc1-c1ccc(F)cc1` was tested. Which growth did it give?
Answer: 86%

Question: Which growth does the source give for `Cc1ccc(C(=O)N/C(=C2/OCCN2C)[P+](c2ccccc2)(c2ccccc2)c2ccccc2)cc1` here?
Answer: 48.2%

Question: Which growth does the source give for `Cc1ccc(C(=O)NNC(=O)CSc2nc3ccccc3c(=O)[nH]2)cc1` here?
Answer: 89.4%

Question: For `Cc1ccc2nc(-c3ccc(-c4nnc(SCC(=O)Nc5ccc(Br)cc5)o4)cc3)[nH]c2c1`, which growth is on record?
Answer: 57.3%

Question: `CN1C/C(=C\c2ccc(O)cc2O)c2[o+]c3cc(O)ccc3cc2C1` was tested. Which growth did it give?
Answer: 47.5%

Question: How did the growth turn out when `COc1ccc2[nH]cc(/C=N/Nc3ccc(Br)cn3)c2c1` was run?
Answer: 51.3%

Question: Which growth does the source give for `CCCS(=O)(=O)c1oc(-c2ccc(F)cc2)nc1S(=O)(=O)c1ccc(F)cc1` here?
Answer: 22%

Question: `COC[C@@H](CC(C)C)N=C1NC(=O)/C(=C/c2ccc3ncoc3c2)N1` was tested. Which growth did it give?
Answer: -27.3% (active)

Question: For `CC(C)C(=O)Nc1ccc(C(=O)NC(=S)Nc2ccc(C(=O)O)cc2)cc1`, which growth is on record?
Answer: 91.5%

Question: With `Cc1ccc(C(=O)NCCCNc2nc(Nc3ccc(N4CCN(C)CC4)cc3)nc3ccsc23)cc1` as the molecule, how does the growth read?
Answer: 24.1%

Question: How did the growth turn out when `CC(=O)Nc1nc(-c2ccc(N3CCN(C)CC3)c(NS(=O)(=O)c3cccc4c(N(C)C)cccc34)c2)cs1` was run?
Answer: 13.1%

Question: With `S=c1nc(-c2ccccc2)cc(-c2cc3ccccc3nc2Cl)[nH]1` as the molecule, how does the growth read?
Answer: 43.8%

Question: `O=C(/C=C/Nc1ccc(F)cc1F)c1ccc2c(c1)Nc1ccccc1S2` was tested. Which growth did it give?
Answer: 48.8%

Question: For `Cc1ccc(-c2nc(Nc3ccccc3C(=O)O)c3ccccc3n2)cc1`, which growth is on record?
Answer: 11%

Question: Which growth does the source give for `COc1ccc(C(=O)/C=C/c2cc(C(F)(F)F)cc(C(F)(F)F)c2)cc1S(N)(=O)=O` here?
Answer: -73.4% (active)

Question: `COc1ccc(-c2cc(C(=O)N=Nc3c(O)[nH]c4ccccc34)c3ccccc3n2)cc1` was tested. Which growth did it give?
Answer: 39.5%

Question: Which growth does the source give for `CS(=O)(=O)Nc1ccc(-c2ccc3c(c2)ncn3-c2ccc(NC(=O)Nc3ccc(Cl)c(C(F)(F)F)c3)cc2)cc1` here?
Answer: -85.8% (active)

Question: Which growth does the source give for `O=C(Nc1nc2ccc([N+](=O)[O-])cc2s1)Nc1ccccc1I` here?
Answer: 3.63% (active)

Question: Which growth does the source give for `Clc1ccc2c(N/N=C/c3c[nH]c4ccc(Br)cc34)ccnc2c1` here?
Answer: -85.4% (active)

Question: Which growth does the source give for `N#Cc1ccc(-c2nn(-c3ccc(C(=O)O)cc3)cc2CNc2cc(Cl)cc(Cl)c2)cc1` here?
Answer: 28.5%

Question: For `COc1ccc2[nH]c(=O)c(CSc3ccc(Nc4nccc(-c5ccc(Cl)cc5)n4)cc3)cc2c1`, which growth is on record?
Answer: 105%

Question: For `O=C1c2ccccc2C(=O)c2c1c(C(=O)c1ccc(Cl)cc1)n1c2ccc2c3ccccc3ccc21`, which growth is on record?
Answer: 96.9%

Question: For `Cc1ccc(CSc2nc(-c3ccc(F)cc3)c(C#N)c(=O)[nH]2)cc1`, which growth is on record?
Answer: 93.8%

Question: `CCCCCc1ccc(S(=O)(=O)N(C(C)=O)c2cc(-c3csc(N(C)C(C)=O)n3)ccc2N2CCN(C)CC2)cc1` was tested. Which growth did it give?
Answer: -88.2% (active)

Question: For `O=C(c1ccc([N+](=O)[O-])c([N+](=O)[O-])c1O)n1[nH]c(=O)c2ccccc2c1=O`, which growth is on record?
Answer: 60.3%

Question: `COC[C@@H](CC(C)C)N=C1NC(=O)/C(=C/c2ccc3ncsc3c2)N1` was tested. Which growth did it give?
Answer: 1.43% (active)

Question: `O=C1Nc2cc(Cl)ccc2/C1=C/c1cccc(OCc2ccccc2)c1` was tested. Which growth did it give?
Answer: -32.6% (active)

Question: `CN1CCN(c2ccc(C(=O)/C=C/c3cc(C(F)(F)F)ccc3Cl)cc2)CC1` was tested. Which growth did it give?
Answer: -79.9% (active)

Question: How did the growth turn out when `O=C(Cn1nc(-c2ccccc2)ccc1=O)NN1C(=O)c2ccccc2C1=O` was run?
Answer: 106%

Question: Which growth does the source give for `O=C(Nc1ccncc1)c1ccc(-n2c(=O)[nH]c3ccccc3c2=O)cc1` here?
Answer: 76.9%

Question: `O=C1N/C(=N\c2nccs2)S/C1=C\c1cccs1` was tested. Which growth did it give?
Answer: -18.9% (active)

Question: For `COc1cc2c3c(n(CCCn4ccnc4)c(=O)c2cc1OC)-c1nc2c(cc1C3=O)OCO2`, which growth is on record?
Answer: 4.19% (active)

Question: Which growth does the source give for `CN(C)c1cccc2c(S(=O)(=O)Nc3cccc(-c4csc(NC(=O)CCCCCN5CCN(c6cc7c(cc6F)C(=O)N(C6CCC(=O)NC6=O)C7=O)CC5)n4)c3)cccc12` (centres undefined) here?
Answer: 83.1%
